Test results: PubChem BioAssay (NCI)
About 83,000 compounds went through this panel and 20% of them were active in at least one assay; those are over-represented in the sample as a whole.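 Interpretation: 100, growth as untreated; towards 0, rising growth inhibition; 0, no net growth; 0 to -100, cell death. Compounds scoring below 10 were considered active.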 Values without a mark were called inactive. The source made the active and inactive calls.

Each compound was assayed on SK-MEL-28 melanoma (assay: NCI-60 one-dose screen, 48 h (100 = growth as untreated, 0 = no growth, -100 = all killed)). Conditions: 10 µM.
Procedure: Growth inhibition of the SK-MEL-28 human tumor cell line is measured as a screen for anti-cancer activity. Cells are grown in 96 well plates and exposed to the test compound for 48 hours. Compounds are tested at a single concentration, which is 10^-5 M for most compounds. The reported endpoint is percent growth (GI% or GIPRCNT), where numbers from 0 - 100% represent growth inhibition, and numbers from -100% - 0 represent cell death. For example, a value of 40 represents 60% growth inhibition. A value of 0 means no net growth occurred over the course of the experiment. A value of -40 indicates 40% of cells at the beginning of the experiment died by the end of the experiment. A value of -100 means all cells are dead at the end of the experiment.
NCI-60 Human Tumor Cell Lines Screen was performed using the standard one-dose NCI protocol, which is described in more detail at https://dtp.cancer.gov/discovery_development/nci-60/default.htm.
Compounds with GIPRCNT values below 10 were considered active. Activity score was based on GIPRCNT using the following formula: […]
Score is 0 for GIPRCNT values of 100 or above, 50 for GIPRCNT values of 0, and 100 for GIPRCNT values of -100.
O=C(NC(=S)N1CCN(c2ncnc3c2cnn3-c2ccccc2)CC1)c1ccc(Cl)cc1 gave a growth of 82.5%. Compound COc1cc2c3c(n(CCCNC(C)C)c(=O)c2cc1OC)-c1nc2c(cc1C3=O)OCO2 has a growth of 49.2%. NS(=O)(=O)c1ccc(NC(=O)CSc2ccc(-c3ccc(Cl)cc3)nn2)c(Br)c1 was tested, and the growth was 79.5%. In the case of O=C(CS(=O)(=O)c1oc(-c2ccc(Cl)cc2)nc1S(=O)(=O)c1ccccc1)N1CCCC1, the growth is reported as -100% (active). COc1cc(/C=C/C(=O)c2ccc(S(=O)(=O)NCCNc3nc(Nc4ccc(F)cc4)nc(N(C)C)n3)cc2)cc(OC)c1OC gave a growth of 18%. CC[C@]12C=CCN3CC[C@@]4(c5cc(C#CCNc6ccc(C)c(Nc7nccc(-c8cccnc8)n7)c6)c(OC)cc5N(C)[C@H]4[C@@](O)(C(=O)OC)[C@@H]1OC(C)=O)C32 (stereo not given in full) showed a growth of 37.5%. O=C(CSc1nnc(-c2c[nH]c3ccccc23)n1-c1ccccc1)c1ccc(Cl)cc1 was tested, and the growth was 68.3%. CCOC(=O)C1=C(N)N(c2ccccc2)C2=C(C(=O)CC(C)(C)C2)C1c1ccc(Cl)cc1 (stereo not given) gave a growth of 44.5%. COc1ccc(-c2ccc(SCC(=O)Nc3ccc(C#N)cc3)nn2)cc1 was tested, and the growth was 97.7%. In the case of Cn1cc(-c2cc(N)n3nc(-c4c[nH]c5ccc(Br)cc45)cc3n2)c2cc(Br)cnc21, the growth is reported as -87.1% (active). CCOP(=O)(OCC)O[C@H]1CC[C@]2(C)[C@H]3CC[C@@H]4[C@@H]([C@](C)(O)CCC=C(C)C)CC[C@@]4(C)[C@]3(C)CC[C@H]2C1(C)C gave a growth of 48.8%. COc1ccc2[nH]cc(/C=N/Nc3ccc(Br)cn3)c2c1 showed a growth of 61.5%. With Cc1cc2c(c(O)c1Br)-c1ncoc1C(=O)[C@]1(C)CC[C@H](C(C)C)[C@H]21 the growth was 46.6%. With CC(=O)Nc1ccc(-n2cnc3cc(-c4ccc(O)cc4)ccc32)cc1C the growth was 51.8%. O=C(CNc1nc(-c2ccccc2)cs1)Nc1ccc(Cl)cc1[N+](=O)[O-] was tested, and the growth was -69.4% (active). For CC1=C2C(=C[C@@](C)(CO)[C@@H]2O)/C(=N\N)[C@](C)(O)C12CC2, the growth was -67.2% (active). O=C(Cn1nc(-c2ccccc2)ccc1=O)NNC(=S)NC1CCCCC1 showed a growth of 108%. CCCn1c(O)c(N=Nc2nc(-c3cc4ccccc4oc3=O)cs2)c2cc(Br)ccc21 gave a growth of 101%. For O=C(NO)c1ccc(Cn2ccc3c(Nc4ccccc4)ncnc32)cc1, the growth was 5.83% (active). In the case of O=c1c2ccccc2nc(COc2ccccc2)n1/N=C/c1ccc(N2CCOCC2)cc1, the growth is reported as 83.3%. CS(=O)(=O)Nc1ccc(-c2ccc3c(c2)ncn3-c2ccc(NC(=O)Nc3ccc(Br)cc3)cc2)cc1 was tested, and the growth was 1.57% (active). For O=C(Nc1cccc(C(F)(F)F)c1)c1cncc(C#Cc2cnc3cccnn23)c1, the growth was 63.2%. In the case of O=C(CNc1nc(-c2ccccc2)cs1)Nc1ccc([N+](=O)[O-])cc1Cl, the growth is reported as 62.1%. COc1ccc(-c2ccc(/C=N/NC(=O)c3[nH]c4ccc(Br)cc4c3-c3ccccc3)o2)cc1 gave a growth of 46.9%. Compound O=C(CNc1nc(-c2ccccc2)cs1)Nc1cccc(Cl)c1 has a growth of 42.8%. For Cn1cc(/C=N/Nc2ccnc3cc(Cl)ccc23)c2ccccc21, the growth was -89.6% (active). In the case of COc1cc(-c2nc3cc(Cl)c(Cl)cc3[nH]2)ccc1OCc1nnc(-c2ccc(Br)cc2)o1, the growth is reported as -25% (active). Compound O=S(=O)(Nc1ncccn1)c1ccc(-n2c(-c3ccccc3)nc(-c3ccccc3)c2-c2ccccc2)cc1 has a growth of 105%. In the case of Cc1cc(=O)oc2cc(OCCCCOc3ccc(/C=C/C(=O)Nc4cccc(Cl)c4)cc3)ccc12, the growth is reported as 86.8%. Compound Cn1c(O)c(N=Nc2nc(-c3cc4ccccc4oc3=O)cs2)c2cc(Br)ccc21 has a growth of 99.8%. CC(=O)Nc1ccc(-c2cn(-c3cccc(C(=O)Nc4cccc(OC(F)(F)F)c4)c3)nn2)cn1 showed a growth of 92.8%. COc1ccc(-c2cc(C(=O)N=Nc3c(O)[nH]c4ccc(F)cc34)c3ccccc3n2)cc1 showed a growth of 81.1%. N#Cc1c(Cl)nc(SCc2ccc(F)cc2)nc1-c1ccc(F)cc1 showed a growth of 104%. Cc1ccc(C(=O)Nc2ccc(-n3c(C)nc4c(cnn4-c4ccccc4)c3=O)cc2)cc1 showed a growth of 80.7%. With CCOC(=O)CNC(=O)CN(Cc1ccccc1)C(=O)[C@@]1(C)CCC[C@]2(C)[C@H]3CC4C(C(C)C)=C[C@]3(CC[C@H]21)[C@@H]1C(=O)CCC(=O)[C@H]41 the growth was 62.7%. With O=C(Nc1nc2ccccc2s1)c1ccc(Br)cc1 the growth was 90.7%. Clc1ccc2c(N/N=C/c3c[nH]c4ccc(Br)cc34)ccnc2c1 was tested, and the growth was -98.5% (active). CC1(c2ccccc2)NC(=O)N(CC(=O)Nc2ccc(C(=O)/C=C/c3ccc(Cl)cc3)cc2)C1=O (stereo not given) was tested, and the growth was 15.8%. Compound COc1ccc(CN2[C@@H](C(=O)NCc3ccc(C(=O)NO)cc3)Cc3c([nH]c4ccccc34)[C@@H]2C)cc1 has a growth of 17.6%. COc1cc(/C=C/C(=O)c2ccc(F)cc2)ccc1Oc1nc(Nc2ccc(F)cc2)nc(N(C)C)n1 showed a growth of 62%.
